# Laboratory results as given in the supplement of paper PMC10849652.
# About 8,800 targets were measured; listed, in parts, are those with a hit and a random draw of the rest. About 0.5% of all pairs of compound and target were hits. A number with no mark means an inactive call.
# Compound: Cc1sc2c(c1C)C(c1ccc(Cl)cc1)=N[C@@H](CC(=O)OC(C)(C)C)c1nnc(C)n1-2
# Test: log2 fold change, soluble protein after heating vs DMSO (PISA); higher = thermal stabilisation; K562 lysate, 10 uM; active = over 0.2 and 3.5 SD of the protein, either way, in both replicates (recomputed)
# Method in brief: (§1)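 Log-two fold change in thermal stability relative to solvent controls is reported from duplicates. For each sample, crude K562 extract from dounce-homogenised pellets in PBS pH 7.4 with 1 mM MgCl2, at 1 mg/mL protein, was treated with 10 μM compound for 30 min. Aliquots heated for 3 min across 48°C-58°C were pooled, brought to 0.5% NP-40 at 4°C and cleared at 21,000xg for 90 min. The supernatant was quantified by TMTpro 16plex LC-MS/MS with channel sums equalised.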
# Sequence of UniProt P23919 (P23919 whole entry, looked up): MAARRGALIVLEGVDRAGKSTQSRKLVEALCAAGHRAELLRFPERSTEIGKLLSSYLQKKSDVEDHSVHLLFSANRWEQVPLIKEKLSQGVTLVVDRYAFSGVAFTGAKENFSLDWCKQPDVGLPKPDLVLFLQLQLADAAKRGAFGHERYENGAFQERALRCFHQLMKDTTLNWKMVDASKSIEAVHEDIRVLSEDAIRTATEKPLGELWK
# Sequence of UniProt Q8TB52 (Q8TB52 whole entry, looked up): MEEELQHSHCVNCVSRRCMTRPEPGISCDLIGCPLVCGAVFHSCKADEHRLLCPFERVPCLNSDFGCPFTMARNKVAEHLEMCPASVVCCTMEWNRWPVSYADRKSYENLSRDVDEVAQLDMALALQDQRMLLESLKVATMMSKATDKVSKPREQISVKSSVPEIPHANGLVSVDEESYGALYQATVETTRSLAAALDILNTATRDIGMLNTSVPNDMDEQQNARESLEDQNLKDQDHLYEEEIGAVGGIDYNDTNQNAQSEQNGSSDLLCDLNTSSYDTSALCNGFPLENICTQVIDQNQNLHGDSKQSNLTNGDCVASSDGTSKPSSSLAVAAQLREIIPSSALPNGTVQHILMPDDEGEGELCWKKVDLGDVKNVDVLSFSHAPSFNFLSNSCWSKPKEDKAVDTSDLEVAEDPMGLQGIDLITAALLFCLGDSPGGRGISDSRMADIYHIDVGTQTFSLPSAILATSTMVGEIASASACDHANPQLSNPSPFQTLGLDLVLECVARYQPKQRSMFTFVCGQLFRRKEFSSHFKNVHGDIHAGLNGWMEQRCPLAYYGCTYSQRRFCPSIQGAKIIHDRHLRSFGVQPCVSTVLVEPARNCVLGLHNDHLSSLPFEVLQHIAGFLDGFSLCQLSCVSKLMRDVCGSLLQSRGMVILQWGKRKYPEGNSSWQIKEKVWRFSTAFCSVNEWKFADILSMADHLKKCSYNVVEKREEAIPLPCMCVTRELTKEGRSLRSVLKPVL
# Sequence of UniProt Q9H4H8 (Q9H4H8 whole entry, looked up): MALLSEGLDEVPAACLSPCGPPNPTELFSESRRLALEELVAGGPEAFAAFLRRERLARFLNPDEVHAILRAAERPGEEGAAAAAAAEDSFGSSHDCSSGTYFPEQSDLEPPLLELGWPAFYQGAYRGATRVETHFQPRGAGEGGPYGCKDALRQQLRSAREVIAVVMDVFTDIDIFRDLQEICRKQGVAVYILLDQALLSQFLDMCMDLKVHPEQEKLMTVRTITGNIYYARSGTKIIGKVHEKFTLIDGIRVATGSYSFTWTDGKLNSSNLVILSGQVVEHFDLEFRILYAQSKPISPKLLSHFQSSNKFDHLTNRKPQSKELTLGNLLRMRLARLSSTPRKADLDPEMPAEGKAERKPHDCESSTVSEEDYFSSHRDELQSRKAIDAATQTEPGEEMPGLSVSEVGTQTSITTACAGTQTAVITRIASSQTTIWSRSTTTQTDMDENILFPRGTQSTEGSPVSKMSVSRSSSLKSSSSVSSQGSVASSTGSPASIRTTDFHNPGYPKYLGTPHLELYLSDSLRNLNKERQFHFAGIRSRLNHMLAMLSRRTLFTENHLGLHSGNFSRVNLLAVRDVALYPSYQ
# Sequence of UniProt O43768 (O43768 whole entry, looked up): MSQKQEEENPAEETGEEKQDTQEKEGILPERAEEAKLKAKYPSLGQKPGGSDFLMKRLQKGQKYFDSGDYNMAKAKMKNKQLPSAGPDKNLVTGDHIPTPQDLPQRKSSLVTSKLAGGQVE
# Sequence of UniProt P54852 (P54852 whole entry, looked up): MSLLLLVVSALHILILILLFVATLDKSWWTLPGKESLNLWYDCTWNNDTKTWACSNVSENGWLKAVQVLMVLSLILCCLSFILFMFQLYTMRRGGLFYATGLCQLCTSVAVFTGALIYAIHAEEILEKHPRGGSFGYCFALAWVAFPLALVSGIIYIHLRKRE
# Sequence of UniProt Q9UBQ6 (Q9UBQ6 whole entry, looked up): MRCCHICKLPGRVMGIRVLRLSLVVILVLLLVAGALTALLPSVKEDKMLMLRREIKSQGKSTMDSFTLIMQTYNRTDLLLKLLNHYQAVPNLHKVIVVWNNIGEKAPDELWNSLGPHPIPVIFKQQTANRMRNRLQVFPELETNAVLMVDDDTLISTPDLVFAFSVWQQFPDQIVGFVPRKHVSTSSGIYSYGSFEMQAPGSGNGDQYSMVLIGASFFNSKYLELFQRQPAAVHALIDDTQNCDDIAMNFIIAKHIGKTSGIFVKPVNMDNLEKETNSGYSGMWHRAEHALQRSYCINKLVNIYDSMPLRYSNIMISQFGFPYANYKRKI
# Sequence of UniProt O95208 (O95208 whole entry, looked up): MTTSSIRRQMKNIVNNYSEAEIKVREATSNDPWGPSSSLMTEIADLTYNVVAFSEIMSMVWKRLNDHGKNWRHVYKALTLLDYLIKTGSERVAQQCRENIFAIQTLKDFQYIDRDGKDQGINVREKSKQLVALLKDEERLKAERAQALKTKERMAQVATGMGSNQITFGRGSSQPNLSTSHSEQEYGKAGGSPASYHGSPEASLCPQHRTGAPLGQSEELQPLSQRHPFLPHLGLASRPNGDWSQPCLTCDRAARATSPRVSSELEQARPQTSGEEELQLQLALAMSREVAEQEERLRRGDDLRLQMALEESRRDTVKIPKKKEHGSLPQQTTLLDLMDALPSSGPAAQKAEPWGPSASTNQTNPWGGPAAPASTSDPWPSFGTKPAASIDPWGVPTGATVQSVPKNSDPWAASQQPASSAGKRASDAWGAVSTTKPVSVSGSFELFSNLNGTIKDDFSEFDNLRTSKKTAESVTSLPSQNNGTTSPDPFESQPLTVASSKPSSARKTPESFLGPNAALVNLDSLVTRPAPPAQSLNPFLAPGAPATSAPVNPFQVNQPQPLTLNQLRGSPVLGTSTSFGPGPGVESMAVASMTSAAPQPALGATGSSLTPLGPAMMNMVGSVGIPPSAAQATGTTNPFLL
# Sequence of UniProt Q8NEZ5 (Q8NEZ5 whole entry, looked up): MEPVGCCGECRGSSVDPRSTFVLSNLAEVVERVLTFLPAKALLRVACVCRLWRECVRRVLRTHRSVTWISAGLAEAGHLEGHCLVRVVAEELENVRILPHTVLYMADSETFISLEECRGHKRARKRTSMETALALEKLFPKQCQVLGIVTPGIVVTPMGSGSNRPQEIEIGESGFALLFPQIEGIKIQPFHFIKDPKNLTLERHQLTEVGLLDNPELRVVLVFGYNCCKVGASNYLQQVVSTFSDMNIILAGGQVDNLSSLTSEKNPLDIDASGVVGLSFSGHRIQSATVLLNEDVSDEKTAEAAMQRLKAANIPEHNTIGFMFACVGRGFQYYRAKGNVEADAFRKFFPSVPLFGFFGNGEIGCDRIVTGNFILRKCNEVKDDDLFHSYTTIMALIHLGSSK
# Sequence of UniProt O75616 (O75616 whole entry, looked up): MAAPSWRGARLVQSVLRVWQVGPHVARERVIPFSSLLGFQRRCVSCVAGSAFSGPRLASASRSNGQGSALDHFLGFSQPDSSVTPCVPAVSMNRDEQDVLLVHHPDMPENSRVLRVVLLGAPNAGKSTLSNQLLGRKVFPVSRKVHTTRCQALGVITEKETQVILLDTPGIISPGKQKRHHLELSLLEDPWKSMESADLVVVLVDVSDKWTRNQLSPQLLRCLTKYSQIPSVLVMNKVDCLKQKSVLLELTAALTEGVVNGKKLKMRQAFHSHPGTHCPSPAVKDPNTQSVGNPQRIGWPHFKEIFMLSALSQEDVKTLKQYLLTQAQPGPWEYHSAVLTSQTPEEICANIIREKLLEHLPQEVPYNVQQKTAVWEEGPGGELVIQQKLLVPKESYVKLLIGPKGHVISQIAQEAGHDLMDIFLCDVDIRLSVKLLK
# Sequence of UniProt Q7L8L6 (Q7L8L6 whole entry, looked up): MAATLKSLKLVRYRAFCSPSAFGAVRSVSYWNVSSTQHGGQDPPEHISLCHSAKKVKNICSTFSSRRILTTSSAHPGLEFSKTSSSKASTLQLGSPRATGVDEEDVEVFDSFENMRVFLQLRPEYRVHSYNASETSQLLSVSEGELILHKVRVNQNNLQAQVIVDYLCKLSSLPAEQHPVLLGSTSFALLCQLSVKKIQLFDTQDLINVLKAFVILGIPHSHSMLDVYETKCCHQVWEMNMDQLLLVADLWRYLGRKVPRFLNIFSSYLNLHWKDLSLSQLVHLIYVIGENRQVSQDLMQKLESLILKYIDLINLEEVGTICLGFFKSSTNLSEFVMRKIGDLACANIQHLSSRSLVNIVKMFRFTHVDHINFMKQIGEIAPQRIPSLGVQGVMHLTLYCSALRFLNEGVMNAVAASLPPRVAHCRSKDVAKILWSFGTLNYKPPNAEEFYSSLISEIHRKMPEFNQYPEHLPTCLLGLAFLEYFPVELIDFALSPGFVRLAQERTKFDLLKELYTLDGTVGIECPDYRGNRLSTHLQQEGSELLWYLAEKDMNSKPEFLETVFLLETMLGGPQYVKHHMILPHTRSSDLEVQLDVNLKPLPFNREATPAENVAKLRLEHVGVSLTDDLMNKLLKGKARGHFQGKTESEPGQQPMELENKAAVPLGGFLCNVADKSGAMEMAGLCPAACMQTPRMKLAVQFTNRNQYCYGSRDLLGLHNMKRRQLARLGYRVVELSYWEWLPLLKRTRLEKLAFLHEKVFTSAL
# Sequence of UniProt Q10471 (Q10471 whole entry, looked up): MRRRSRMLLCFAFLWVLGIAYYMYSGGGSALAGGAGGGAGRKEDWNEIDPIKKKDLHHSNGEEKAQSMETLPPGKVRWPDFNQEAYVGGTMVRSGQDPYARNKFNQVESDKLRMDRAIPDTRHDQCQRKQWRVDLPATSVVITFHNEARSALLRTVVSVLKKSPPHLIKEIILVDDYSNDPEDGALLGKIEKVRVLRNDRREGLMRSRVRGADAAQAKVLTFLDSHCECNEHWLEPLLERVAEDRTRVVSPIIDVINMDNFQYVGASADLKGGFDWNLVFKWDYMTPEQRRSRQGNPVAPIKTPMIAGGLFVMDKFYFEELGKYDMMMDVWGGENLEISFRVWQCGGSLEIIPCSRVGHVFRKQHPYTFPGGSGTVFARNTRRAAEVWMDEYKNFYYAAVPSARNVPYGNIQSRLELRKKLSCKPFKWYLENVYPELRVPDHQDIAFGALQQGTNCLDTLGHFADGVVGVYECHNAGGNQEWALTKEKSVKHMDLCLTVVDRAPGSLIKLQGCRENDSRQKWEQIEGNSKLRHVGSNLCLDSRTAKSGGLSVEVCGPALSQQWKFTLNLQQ
row,Target,log2 fold change
1,ESPL1 (UniProt Q14674),0.136
2,FCHO1 (UniProt O14526),0.009
3,GALNT2 (UniProt Q10471),0.004
4,EPN2 (UniProt O95208),-0.084
5,DUS3L (UniProt Q96G46),-0.001
6,EIF2B4 (UniProt Q9UI10),-0.224
7,FAM120B (UniProt Q96EK7),-0.016
8,FTL (UniProt P02792),-0.03
9,"EEF1A1, A0A087WVQ9",-0.001
10,GAPVD1 isoform 6 (UniProt Q14C86),-0.011
11,ENSA isoform 3 (UniProt O43768),-0.008
12,FYCO1 isoform 4 (UniProt Q9BQS8),0.023
13,GEMIN5 (UniProt Q8TEQ6),-0.002
14,EWSR1 (UniProt H7BY36),-0.058
15,DUSP22 isoform 2 (UniProt Q9NRW4),0.099
16,ECH1 (UniProt Q13011),-0.026
17,GEMIN4 (UniProt P57678),0.04

row,Target,log2 fold change
1,FYN (UniProt P06241),0.019
2,EMP3 (UniProt P54852),-0.113
3,EXTL2 (UniProt Q9UBQ6),-0.185
4,FBXO30 (UniProt Q8TB52),0.036
5,EHD2 (UniProt Q9NZN4),-0.069
6,FBXO22 (UniProt Q8NEZ5),0.02
7,FOXJ3 (UniProt Q9UPW0),-0.021
8,EEF1A1P5 (UniProt Q5VTE0),-0.067
9,ERAL1 (UniProt O75616),0.009
10,FASTKD5 (UniProt Q7L8L6),-0.002
11,FAM83D (UniProt Q9H4H8),-0.02
12,ESYT2 (UniProt H7BXI1),0.048
13,DTYMK (UniProt P23919),-0.096
14,FTSJ1 (UniProt Q9UET6),-0.005
15,DSN1 (UniProt Q9H410),-0.013
16,FTSJ3 (UniProt Q8IY81),-0.003
17,DST (UniProt Q03001),-0.061

# Compound: c1ccc([C@@H]2C[C@H]2NC2CCNCC2)cc1
# Test: as above
# Method in brief: as §1
row,Target,log2 fold change
1,ESPL1 (UniProt Q14674),0.077
2,FCHO1 (UniProt O14526),0.027
3,GALNT2 (UniProt Q10471),-0.021
4,EPN2 (UniProt O95208),-0.161
5,DUS3L (UniProt Q96G46),0.098
6,FAM120B (UniProt Q96EK7),0.035
7,FTL (UniProt P02792),-0.031
8,"EEF1A1, A0A087WVQ9",0.049
9,GAPVD1 isoform 6 (UniProt Q14C86),0.063
10,ENSA isoform 3 (UniProt O43768),0.02
11,FYCO1 isoform 4 (UniProt Q9BQS8),-0.1
12,GEMIN5 (UniProt Q8TEQ6),0.036
13,EWSR1 (UniProt H7BY36),0.061
14,DUSP22 isoform 2 (UniProt Q9NRW4),-0.028
15,ECH1 (UniProt Q13011),0.012
16,GEMIN4 (UniProt P57678),0.041
17,FYN (UniProt P06241),-0.112

row,Target,log2 fold change
1,EMP3 (UniProt P54852),-0.345
2,EXTL2 (UniProt Q9UBQ6),0.028
3,FBXO30 (UniProt Q8TB52),0.12
4,EHD2 (UniProt Q9NZN4),0.087
5,FBXO22 (UniProt Q8NEZ5),0.083
6,FOXJ3 (UniProt Q9UPW0),-0.026
7,EEF1A1P5 (UniProt Q5VTE0),-0.036
8,ERAL1 (UniProt O75616),0.075
9,FASTKD5 (UniProt Q7L8L6),0.133
10,FAM83D (UniProt Q9H4H8),-0.006
11,ESYT2 (UniProt H7BXI1),0.036
12,DTYMK (UniProt P23919),0.098
13,FTSJ1 (UniProt Q9UET6),0.048
14,DSN1 (UniProt Q9H410),0.02
15,FTSJ3 (UniProt Q8IY81),0.083
16,DST (UniProt Q03001),-0.077
